High-throughput results as filed in PubChem BioAssay.
Sampled rows, rich in hits. Any-hit rate of the full collection: about 1.3%.
NTR1 agonist: activates human neurotensin receptor 1. 330,000 tested, 0.17% active. AID 493036. NTR1-U2OS beta-arrestin-GFP spot imaging, agonist mode. activation, % at 20 µM;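 active = activation at or above 40% of the spot to cytoplasm intensity ratio, with at least 20 cells analyzed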
GRK2 inh: inhibitors of human GRK2 displacing RNA aptamer; P25098; bead flow cytometry, FAM-aptamer displacement from GRK2; inhibition of aptamer binding, % at 10 µM; 330,000 tested, 0.59% active;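 active = inhibition of aptamer binding above 40%, roughly 3 SD of noise, on plates passing a quality check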;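 also: median bead fluorescence of bound FAM aptamer so fluorescent compounds give negative values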
VLA-4 inh: inhibition in a human VLA-4 binding assay; 330,000 tested, 0.2% active; AID 2557; VLA-4 expressing cells, ligand binding flow cytometry; inhibition, % (about 7 µM as worked out from the volumes in the protocol); in the data active = inhibition above about 50%
Beta2AR agonist: activates human beta-2 adrenergic receptor causing internalization | Am2.2-beta2AR cells, FAP receptor internalization, flow cytometry | response, % (test concentration not listed) | 340,000 tested, 0.43% active | AID 504454;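 active = response above a set limit, near 3 SD of response in nonfluorescent compounds, cut at about 42% in these data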
Target sequence (P07550 whole entry, looked up): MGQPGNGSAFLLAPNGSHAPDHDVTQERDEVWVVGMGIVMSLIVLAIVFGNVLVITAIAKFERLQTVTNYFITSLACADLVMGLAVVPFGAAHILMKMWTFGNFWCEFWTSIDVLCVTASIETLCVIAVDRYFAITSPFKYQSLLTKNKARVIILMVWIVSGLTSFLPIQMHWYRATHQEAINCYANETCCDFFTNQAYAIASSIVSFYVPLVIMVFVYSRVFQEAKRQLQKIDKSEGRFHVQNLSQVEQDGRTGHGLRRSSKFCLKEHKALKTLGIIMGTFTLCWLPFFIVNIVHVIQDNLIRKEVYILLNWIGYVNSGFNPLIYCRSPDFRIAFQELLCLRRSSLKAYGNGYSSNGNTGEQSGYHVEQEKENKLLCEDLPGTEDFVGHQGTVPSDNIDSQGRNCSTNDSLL
A1 inh: inhibitors of the anti-apoptotic protein A1, read as caspase activation. MEF A1-2A-BIM cells, Caspase-Glo 3/7 luminescence, 3 h; percent of clofoctol response, vehicle zero. caspase activation, % (test concentration not listed). 330,000 tested, 0.066% active;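 active = over half of replicate activation scores above 10%, or exactly half above 10 with the replicate mean above 10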
B2AR ag CP1: activates human beta-2 adrenergic receptor; 1,100 tested, 25% active; percent response (surface receptor), % at 10 µM; shares compounds with Beta2AR agonist; Am2.2-beta2AR cells, FAP surface receptor, flow cytometry; active compounds read low;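 active = surface receptor percent response at or below 58%, roughly 3 SD from nonfluorescent compounds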
B2AR FAP counter: fluorescence artifact in beta-2AR agonist FAP counterscreen. shares compounds with Beta2AR agonist. Am2.2 cells, FAP fluorogen flow cytometry; active compounds read low. calls only at 10 µM. 1,100 tested, under 10 active. AID 588765;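 active = percent response below a set limit in fluorescence channel 1 and below 50% in channel 8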
Each line names hits and unclear results; the compound was inactive in the other large screens (follow-up assays come after a bar, where shown).

COc1ccc(N2CCN(C(=O)C(Cc3ccccc3)NC(=O)c3ccccc3)CC2)cc1 (stereo unspecified)	none (no result: NTR1 agonist, GRK2 inh, VLA-4 inh, A1 inh)
Fc1ccc(CNc2nc(-c3cccnc3)nc3ccccc23)cc1	none | B2AR ag CP1 inactive | B2AR FAP counter inactive
COc1cc(/C=C/C(=O)N2CCN(c3ccccn3)CC2)cc(OC)c1OC	none
COc1cccc(-c2cc(C(=O)N3CCN(c4ncccn4)CC3)c3ccccc3n2)c1	none
Cc1ccc(NC(=O)c2cc(N3C(=O)CCC3=O)ccc2N2CCOCC2)cc1	none
COc1ccc2c(c1OC)C(=O)OC2N1C(=O)CC[C@H]1C(=O)Nc1ccc2c(c1)OCO2 (stereo partly specified)	none
CCN(CC)S(=O)(=O)c1ccc(OCC(=O)NC(=O)c2ccccc2OC)c([N+](=O)[O-])c1	none
CC[C@H](C)[C@H](NC(N)=O)C(=O)Nc1ccc(S(=O)(=O)NC(C)C)cc1	none
Oc1ccc(C[C@@H]2CNCCN2CCc2cc(C(F)(F)F)cc(C(F)(F)F)c2)cc1	Beta2AR agonist 80 | B2AR ag CP1 inactive | B2AR FAP counter inactive
Clc1cccc(Nc2nc(-c3ccncc3)nc3ccccc23)c1	none
Cc1ccc(NC(C(=O)c2ccccc2)c2ccccc2)cc1 (stereo unspecified)	none (no result: NTR1 agonist, GRK2 inh, VLA-4 inh, A1 inh)
CCc1ccc(C(=O)NNC(=O)c2cccc(S(=O)(=O)N3CCN(C)CC3)c2)cc1	none (no result: GRK2 inh, VLA-4 inh, A1 inh)
O=C(CSc1nc2ccccc2c(=O)n1-c1ccc(F)cc1F)c1c[nH]c2ccccc12	Beta2AR agonist 45 | B2AR ag CP1 inactive | B2AR FAP counter inactive
CN(CCc1ccccc1)C(=O)c1cccc(NC(=O)Cc2cccc(NC(=O)C3CCCN(C(=O)c4ccccc4)C3)c2)c1 (stereo unspecified)	none (no result: NTR1 agonist, GRK2 inh, VLA-4 inh, A1 inh)
COc1ccc(-c2nc(C)ncc2-c2ccccc2)c(O)c1	none
Cc1ccc(N2C(=O)[C@@H]3C(c4cccnc4)=NO[C@@H]3C2=O)cc1	none
COc1ccc(CCCN2CCC(CN3C(=S)NC[C@@H]3Cc3ccccc3)CC2)cc1OC	none (no result: NTR1 agonist, GRK2 inh, VLA-4 inh, A1 inh)
CCN(c1ccccc1)S(=O)(=O)c1ccc2c(c1)N(C(C)=O)CCS2	none
O=C(Nc1cccc(F)c1)C1CCCN(S(=O)(=O)c2ccccc2)C1 (stereo unspecified)	none
COc1ccccc1CCC(=O)Nc1cccc(S(=O)(=O)N2CCCCCC2)c1	Beta2AR agonist 54 | B2AR ag CP1 10 | B2AR FAP counter inactive
COCCN1CC(CNC(=O)c2cc(COc3ccc(C)c(C)c3)on2)CC1=O (stereo unspecified)	none
O=C(Nc1ccc(Nc2ccncc2)cc1)c1ccc(Nc2ccnc3ccc([N+](=O)[O-])cc23)cc1	Beta2AR agonist 69 (no result: NTR1 agonist, GRK2 inh, VLA-4 inh, A1 inh) | B2AR ag CP1 inactive | B2AR FAP counter inactive
Cc1ccccc1N1CCN(c2ncnc3c2cnn3Cc2ccc(Cl)cc2)CC1	Beta2AR agonist 44 | B2AR ag CP1 inactive | B2AR FAP counter inactive
Cc1noc(NS(=O)(=O)c2ccc(NC(=O)C34CC5CC(C3)CC(n3cnc(Cl)n3)(C5)C4)cc2)c1C	Beta2AR agonist 74 | B2AR ag CP1 inactive | B2AR FAP counter inactive
CC(=O)Nc1ccc(-c2cn3c(n2)SCC3)cc1	Beta2AR agonist 60 | B2AR ag CP1 53 | B2AR FAP counter inactive
CN(C)S(=O)(=O)c1cccc(NC(=O)c2ccc(N3CCOCC3)c([N+](=O)[O-])c2)c1	Beta2AR agonist 45 | B2AR ag CP1 53 | B2AR FAP counter inactive
COCc1nnc(NC(=O)C(C)C)s1	Beta2AR agonist 53 | B2AR ag CP1 inactive | B2AR FAP counter inactive
Cc1ccsc1CN(C)C(=O)c1ccc(Oc2ccccc2)cc1	none
CC1CCc2c(sc(NC(=O)c3cccn3C)c2C(N)=O)C1 (stereo unspecified)	none
CCOc1ccc(C(=O)C(CCC(CN(C)C)C(=O)c2ccc(OCC)cc2)CN(C)C)cc1 (stereo unspecified)	Beta2AR agonist 110 (no result: NTR1 agonist, GRK2 inh, VLA-4 inh, A1 inh) | B2AR ag CP1 inactive | B2AR FAP counter inactive
Fc1ccc(Nc2nc(-c3ccncc3)nc3ccccc23)cc1F	Beta2AR agonist 50 | B2AR ag CP1 inactive | B2AR FAP counter inactive
Cc1ccc(Sc2ncccc2C(=O)NCC(c2ccc(F)cc2)N2CCOCC2)c(C)c1 (stereo unspecified)	Beta2AR agonist 47 | B2AR ag CP1 inactive | B2AR FAP counter inactive
S=C(Nc1ccccc1)Nc1nccs1	none | B2AR ag CP1 inactive | B2AR FAP counter inactive
COc1ccc(CN(CC(=O)NCc2ccccc2)C(=O)CCC(=O)Nc2nccs2)cc1	none
O=C(O)/C=C/C(=O)Nc1ccc(Oc2ccc(NC(=O)/C=C/C(=O)O)cc2)cc1	none (no result: Beta2AR agonist)
CCOC(=O)c1ccc(NC(=O)COc2ccc(S(=O)(=O)N3CCCC3)cc2)cc1	Beta2AR agonist 98 | B2AR ag CP1 21 | B2AR FAP counter inactive
C[C@@H](NC(=O)[C@@H]1Cc2ccccc2CN1)C(=O)NCc1ccco1	none
OC(CNCCc1ccccc1)c1ccccc1 (stereo unspecified)	none | B2AR ag CP1 inactive | B2AR FAP counter inactive
Cc1cc(C(=O)NNC(=O)c2ccc(Cl)cc2Cl)c(C)o1	none
O=C(O)COCC(=O)Nc1ccc(OCCc2ccccc2)cc1	none
O=S(=O)(Cc1ccccc1)CS(=O)(=O)Cc1ccccc1	none (no result: NTR1 agonist, GRK2 inh, VLA-4 inh, A1 inh)
CCCCN(C(=O)Cc1ccc2c(c1)OCCO2)c1c(N)n(CCC)c(=O)[nH]c1=O	none
COc1ccc(-c2onc(C)c2-c2ccc(C(=O)OC(C)C)o2)c(O)c1	none | B2AR ag CP1 inactive | B2AR FAP counter inactive
CCOC(=O)CSC1=C(C#N)C(c2ccc(C)o2)CC(=O)N1 (stereo unspecified)	Beta2AR agonist 52 | B2AR ag CP1 inactive | B2AR FAP counter inactive
C/C(CC(=O)NCc1ccccc1Cl)=N/NC(=O)c1ccccn1	none
O=C(CN1C(=O)NC2(CCCc3ccccc32)C1=O)NC1CCCCC1 (stereo unspecified)	none
CCOc1ccc(-c2cc(C(=O)NCCCn3ccnc3)c3cc(Br)ccc3n2)cc1	Beta2AR agonist 50 | B2AR ag CP1 inactive | B2AR FAP counter inactive
Cc1ccc(Cl)cc1NS(=O)(=O)N1CCOCC1	none
CC(=O)NC(c1cccc([N+](=O)[O-])c1)c1ccc2cccnc2c1O (stereo unspecified)	none
CC(=O)c1cccc(NC(=O)COc2ccc(S(=O)(=O)N3CCCCC3)cc2)c1	none | B2AR ag CP1 inactive | B2AR FAP counter inactive
C/C(=N\Nc1ccccc1C(=O)O)c1ccncc1	none
COc1cc(CNCCNC(=O)c2cccs2)cc(OC)c1OC	none
CC(=O)N1c2ccc(S(=O)(=O)NCCC(=O)N3CCC(C)CC3)cc2CC1C (stereo unspecified)	none
Cc1cc(C)n2c(Br)c(CSc3nc4ccccc4s3)nc2n1	Beta2AR agonist 47 | B2AR ag CP1 inactive | B2AR FAP counter inactive
NC(=O)CC(NC(=O)Cc1ccc(Br)cc1)c1ccc(N2CCN(c3ccccn3)CC2)c([N+](=O)[O-])c1 (stereo unspecified)	Beta2AR agonist 63 | B2AR ag CP1 inactive | B2AR FAP counter inactive
CC(=O)c1c(C)cc(C)c(CSc2ccccn2)c1C	none
CCN(CC)CCNC(=O)c1cn(CC)c2ccc(S(=O)(=O)N3CCc4ccccc4C3)cc2c1=O	none
